Where “and” joins values, the source holds several entries; their conditions need not be identical. Equal values may be shown once. Inconclusive results are not listed. Where a call stands in place of a potency, no number is given. Some compounds were tested as several samples or in several runs, with calls that do not always agree. Calls of active or inactive are those of the source. Unless noted, calls follow the shape of the dose curve; as a rule, active = well fitted curve in the direction sought with a large enough effect in the repeat runs; inconclusive = weak or mixed curves; inactive = no such curve, though single readings can be large; an effect the other way counts as inactive or inconclusive.
Tests used:
[1] = qHTS assay to identify small molecule antagonists of the estrogen receptor alpha (ER-alpha) signaling pathway using the BG1 cell line in the presence of 0.1 nM 17-beta-estradiol - cell viability counter screen (AID 1259241); also: nearly all actives have a fitted effect of over 40% in size; also: potency is read from the fitted curve at half-maximal effect
Procedure, shortened: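 CellTiter-Fluor read (30 min, 37C) on ER-alpha/ERE-luc VM7Luc4E2 cells; 22 hr compound treatment; agonist 0.1 nM E2 final; same-well multiplex.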

[2] = qHTS assay to identify small molecule antagonists of the androgen receptor (AR) signaling pathway using the MDA cell line in the presence of 0.5 nM R1881 - cell viability counter screen (AID 1259242); also: nearly all actives have a fitted effect of over 45% in size; also: potency is read from the fitted curve at half-maximal effect
Procedure, shortened: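 Cytotoxicity toward MDA-kb2 cells is measured by CellTiter-Fluor live-cell protease fluorescence after 16 hr compound exposure at 37C in the presence of 0.5 nM R1881 stimulator.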

[3] = qHTS assay to identify small molecule HDAC inhibitors (AID 1259364); also: nearly all actives have a fitted effect of over 45% in size; also: potency is read from the fitted curve at half-maximal effect
Procedure, shortened: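 Homogeneous cell-based luminescent assay of endogenous class I/II HDAC activity; HCT-116 cells, 2 h compound exposure, 30 min HDAC-Glo development at RT.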

[4] = qHTS assay to identify small molecule HDAC inhibitors - cell viability counter screen (AID 1259365); also: series mostly up to about 92 µM; nearly all actives have a fitted effect of over 50% in size
Procedure, shortened: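 To flag cytotoxic hits, 1,500 wild-type HCT-116 cells per well, plated the day before, receive test compounds for 2hr at 37 C before CellTiter-Glo reagent and a luminescence read.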

[5] = qHTS assay to identify small molecule agonists of the sonic hedgehog signaling (Shh) pathway - cell viability counter screen (AID 1259366); also: nearly all actives have a fitted effect of over 50% in size; also: potency is read from the fitted curve at half-maximal effect
Procedure, shortened: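 Fluorescence from CellTiter-Fluor reports live cells in this counter screen. NIH/3T3-derived Gli1-Luc reporter cells receive test compounds for 24hr at 37C; reagent goes in at 23hr.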

[6] = qHTS assay to identify small molecule agonists of the sonic hedgehog signaling (Shh) pathway (AID 1259368; calls by dose curve;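 also: NIH/3T3-derived 3T3Gli1-Luc cells carrying a stable Gli1-driven firefly luciferase reporter; series mostly up to about 92 µM; nearly all actives have a fitted effect of over 15% in size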)
Procedure, shortened: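 Steps: seed 3T3 Gli1-Luc cells, incubate 4 hr at 37 C, pin-transfer compounds in DMSO alongside a positive control, incubate 24 hr, add luciferase detection reagent, wait 30 min at room temperature, read luminescence.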

[7] = qHTS assay to identify small molecule antagonists of the sonic hedgehog signaling (Shh) pathway (AID 1259369; calls by dose curve; also: nearly all actives have a fitted effect of over 45% in size; also: potency is read from the fitted curve at half-maximal effect)
Procedure, shortened: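 Inhibition of Shh signalling is measured as reduced Gli1-response-element firefly luciferase output in an NIH/3T3-derived stable reporter clone stimulated with conditioned medium for 24hr.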

[8] = qHTS assay to identify small molecule agonists of the androgen receptor (AR) signaling pathway in the presence of an antagonist - cell viability counter screen (AID 1259379); also: nearly all actives have a fitted effect of over 25% in size; also: potency is read from the fitted curve at half-maximal effect
Procedure, shortened: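 Fluorescence from CellTiter-Fluor, added after 15 hr and read 1 hr later, gave cell viability. Cells were MDA-kb2 exposed to compounds (15 concentrations) in the presence of 3.0uM nilutamide at 37C, 0% CO2.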

[9] = biological target: Thyrotropin receptor (Homo sapiens) (UniProt P16473); test: qHTS assay to identify small molecule antagonists of the thyroid stimulating hormone receptor (TSHR) signaling pathway (AID 1259385; calls by dose curve; also: nearly all actives have a fitted effect of over 20% in size; also: potency is read from the fitted curve at half-maximal effect)
Procedure, shortened: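 TSHR-HEK293 cells were plated and held 18 h at 37C/5% CO2, then given compound plus Ro20-1724 and stimulated with TSH at 1.5 ng/mL final. After 30 min at room temperature, cAMP was detected with cAMP-d2/anti-cAMP-cryptate (1 h) by fluorescence.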

[10] = qHTS assay to identify small molecule agonists of the estrogen receptor beta (ER-beta) signaling pathway - cell viability counter screen (AID 1259380); also: nearly all actives have a fitted effect of over 30% in size; also: potency is read from the fitted curve at half-maximal effect
Procedure, shortened: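 Same-well viability counter screen. Cells: ER-beta-UAS-bla HEK293T, plated 6 hr before compound, in 2% charcoal-stripped FBS. Compound exposure 16 hr, 37C; viability by CellTiter-Glo luminescence after 30 min at room temperature.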

[11] = qHTS assay to identify small molecule antagonists of the estrogen receptor beta (ER-beta) signaling pathway - cell viability counter screen (AID 1259382); also: nearly all actives have a fitted effect of over 55% in size; also: potency is read from the fitted curve at half-maximal effect
Procedure, shortened: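 Following a 6 hr plating period, HEK293T cells carrying a UAS-driven beta-lactamase reporter under ER-beta control received compounds and 1nM E2 (final). After 16 hr at 37C and 2 hr substrate loading, CellTiter-Glo luminescence indicated viability.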

[12] = qHTS assay to identify small molecule phospholipidosis (PLD) inducers (AID 1259344; active = well fitted curve in the direction sought with a large enough effect; an effect the other way counts as inactive or inconclusive; also: potency is read from the fitted curve at half-maximal effect)
Procedure, shortened: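 HepG2 cells on collagen I, attached 4 h at 37 C, were co-treated with compound and LipidTOX Red dye for 24 h at 37 C, then fixed with paraformaldehyde plus Hoechst 33342 and imaged by high-content microscopy for phospholipid accumulation.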

[13] = qHTS assay to identify small molecule antagonists of the sonic hedgehog signaling (Shh) pathway - cell viability counter screen (AID 1259367); also: nearly all actives have a fitted effect of over 55% in size
Procedure, shortened: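 NIH/3T3-derived Gli1-Luc reporter cells (2,000 per well) rested 4 hr at 37 C, then received DMSO compounds plus conditioned medium. After 23 hr of treatment, CellTiter-Fluor was added for 1 hr at 37C and fluorescence read.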

[14] = qHTS assay to identify small molecule agonists or antagonists of the thyroid stimulating hormone receptor (TSHR) signaling pathway - wild type cell line counter screen (AID 1259384; calls by dose curve)
Procedure, shortened: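 Wild-type HEK293 cells were plated 18 h at 37 C/5% CO2, pin-dosed with compound plus Ro20-1724 medium, held 30 min at room temperature, then given cAMP-d2 and anti-cAMP-cryptate; fluorescence was read after 1 h. Fifteen concentrations, triplicate.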

[15] = biological target: Estrogen receptor beta (Homo sapiens) (UniProt Q92731); test: qHTS assay to identify small molecule antagonists of the estrogen receptor beta (ER-beta) signaling pathway (AID 1259378; active = well fitted inhibition curve with a large enough effect in the signal ratio in the repeat runs, not every such curve was filed as active; the % refers to the signal ratio; also: potency is read from the fitted curve at half-maximal effect)
Procedure, shortened: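 ER-beta-UAS-bla HEK293T (GripTite) cells in 2% charcoal-stripped FBS medium were preincubated 6 hr at 37C, dosed with compound, then stimulated with 1 nM E2 (final) for 16 hr; beta-lactamase reporter read by B/G FRET fluorescence after 2 hr substrate loading.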

[16] = biological target: Estrogen receptor (Homo sapiens) (UniProt P03372); test: qHTS assay to identify small molecule antagonists of the estrogen receptor alpha (ER-alpha) signaling pathway using the BG1 cell line in the presence of 0.1 nM 17-beta-estradiol (AID 1259244); also: nearly all actives have a fitted effect of over 50% in size
Procedure, shortened: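 After 5 days in hormone-depleted medium (charcoal-stripped serum, no phenol red), VM7Luc4E2 cells were seeded, incubated 24 h, then co-treated with compound and 0.1 nM (final) estradiol for 22 h before luminescence detection.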

[17] = biological target: Estrogen receptor (Homo sapiens) (UniProt P03372); test: qHTS assay to identify small molecule agonists of the estrogen receptor alpha (ER-alpha) signaling pathway in the presence of an antagonist (AID 1259383; calls by dose curve; also: top concentration of the series differs between compounds; nearly all actives have a fitted effect of over 15% in size)
Procedure, shortened: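 Cells are hormone-deprived for 5 days (charcoal-stripped FBS, no phenol red), plated for 24hr, spiked with 10.0nM ICI-182,780, then dosed at 15 concentrations. After 22hr at 37C, ONE-Glo luminescence reports ERE-luciferase activity.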

[18] = biological target: Estrogen receptor beta (Homo sapiens) (UniProt Q92731); test: qHTS assay to identify small molecule agonists of the estrogen receptor beta (ER-beta) signaling pathway (AID 1259377; active = well fitted activation curve with a large enough effect in the signal ratio in the repeat runs, not every such curve was filed as active; the % refers to the signal ratio)
Procedure, shortened: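 Screening used GripTite ER-beta-UAS-bla cells held in 2% charcoal-stripped FBS medium. After overnight (16 hr) compound incubation at 37C, beta-lactamase activity was detected with a FRET substrate by fluorescence.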

Chain of Estrogen receptor (Homo sapiens) (P03372 whole entry, looked up): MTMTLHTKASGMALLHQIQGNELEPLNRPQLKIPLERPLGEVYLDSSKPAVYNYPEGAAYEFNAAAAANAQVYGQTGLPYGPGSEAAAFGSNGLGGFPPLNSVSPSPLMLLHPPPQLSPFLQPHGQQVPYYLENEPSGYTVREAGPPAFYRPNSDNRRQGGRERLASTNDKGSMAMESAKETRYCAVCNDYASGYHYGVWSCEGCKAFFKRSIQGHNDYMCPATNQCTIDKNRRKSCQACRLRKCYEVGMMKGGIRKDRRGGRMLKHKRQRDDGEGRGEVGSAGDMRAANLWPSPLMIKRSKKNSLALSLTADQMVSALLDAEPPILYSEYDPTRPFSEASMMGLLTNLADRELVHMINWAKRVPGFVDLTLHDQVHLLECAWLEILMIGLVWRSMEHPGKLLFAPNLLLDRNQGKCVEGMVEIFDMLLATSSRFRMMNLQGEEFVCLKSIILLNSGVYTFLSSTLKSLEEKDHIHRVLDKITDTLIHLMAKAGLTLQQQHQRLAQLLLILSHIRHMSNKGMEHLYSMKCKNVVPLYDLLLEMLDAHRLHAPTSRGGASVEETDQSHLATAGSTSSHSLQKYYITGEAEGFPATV
Chain of Estrogen receptor beta (Homo sapiens) (Q92731 whole entry, looked up): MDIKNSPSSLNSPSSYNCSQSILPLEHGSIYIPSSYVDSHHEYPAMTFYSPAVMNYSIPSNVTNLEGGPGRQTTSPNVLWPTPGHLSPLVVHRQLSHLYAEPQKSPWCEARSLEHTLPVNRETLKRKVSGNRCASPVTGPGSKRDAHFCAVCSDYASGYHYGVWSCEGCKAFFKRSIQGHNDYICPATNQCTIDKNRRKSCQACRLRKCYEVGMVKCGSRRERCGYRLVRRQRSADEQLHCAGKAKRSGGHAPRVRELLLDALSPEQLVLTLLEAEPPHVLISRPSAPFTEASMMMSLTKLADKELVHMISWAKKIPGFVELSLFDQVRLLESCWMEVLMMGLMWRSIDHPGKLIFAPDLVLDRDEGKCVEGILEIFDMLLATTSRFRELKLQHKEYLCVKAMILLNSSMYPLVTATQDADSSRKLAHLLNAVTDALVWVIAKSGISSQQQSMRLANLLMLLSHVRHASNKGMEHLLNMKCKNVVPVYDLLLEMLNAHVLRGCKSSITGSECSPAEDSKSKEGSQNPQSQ
Chain of Thyrotropin receptor (Homo sapiens) (P16473 whole entry, looked up): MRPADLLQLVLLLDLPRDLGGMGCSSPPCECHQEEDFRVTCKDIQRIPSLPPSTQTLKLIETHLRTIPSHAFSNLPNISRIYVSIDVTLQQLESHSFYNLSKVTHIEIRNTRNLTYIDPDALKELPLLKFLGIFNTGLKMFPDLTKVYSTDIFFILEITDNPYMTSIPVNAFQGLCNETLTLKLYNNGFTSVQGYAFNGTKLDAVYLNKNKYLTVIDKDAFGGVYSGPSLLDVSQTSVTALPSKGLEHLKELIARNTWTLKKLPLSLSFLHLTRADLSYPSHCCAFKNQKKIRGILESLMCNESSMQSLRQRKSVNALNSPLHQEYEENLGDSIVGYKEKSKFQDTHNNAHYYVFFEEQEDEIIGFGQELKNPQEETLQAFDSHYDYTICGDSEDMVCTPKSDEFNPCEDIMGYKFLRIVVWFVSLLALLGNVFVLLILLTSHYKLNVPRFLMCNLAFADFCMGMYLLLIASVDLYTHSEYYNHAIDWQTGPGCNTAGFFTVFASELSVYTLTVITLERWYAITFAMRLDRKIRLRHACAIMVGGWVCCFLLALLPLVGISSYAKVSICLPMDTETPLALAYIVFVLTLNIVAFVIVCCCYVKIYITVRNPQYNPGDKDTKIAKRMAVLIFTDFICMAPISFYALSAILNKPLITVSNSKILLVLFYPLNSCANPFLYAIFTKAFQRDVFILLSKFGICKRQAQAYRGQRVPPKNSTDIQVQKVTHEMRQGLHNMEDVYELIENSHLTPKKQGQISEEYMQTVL

SMILES	Potency [1]	Potency [2]	Potency [3]	outcome [4]	Potency [5]	Potency [6]	Potency [7]	Potency [8]	Potency [9]	Potency [10]	Potency [11]	Potency [12]	Potency [13]	Potency [14]	Potency [15]	Potency [16]	Potency [17]	Potency [18]
C[C@]12CC[C@@H]3c4ccc(O)cc4CC[C@H]3[C@@H]1CC[C@H]2O	inactive	inactive	inactive	inactive	inactive	inactive	4.94 µM (active) and 4.86 µM (active)	inactive	31.2 µM (active)	–	–	–	–	–	–	–	–	–
CCCOCCO	inactive	inactive	inactive	inactive	inactive	inactive	inactive	inactive	inactive	inactive	inactive	–	–	–	–	–	–	–
C[C@]12CC[C@@H]3c4ccc(O)cc4CC[C@H]3[C@@H]1CC[C@@H]2O	inactive	inactive	inactive	inactive	inactive	inactive	3.06 µM (active) and 5.45 µM (active)	inactive	–	–	inactive	inactive	inactive	–	–	–	–	–
C=C[C@H]1CN2CC[C@H]1C[C@H]2[C@H](O)c1ccnc2ccc(OC)cc12	inactive	inactive	inactive	inactive	inactive	–	–	inactive	–	inactive	inactive	inactive	inactive	–	–	–	–	–
CC(C)[C@@H]1CC[C@@H](C)CC1=O	inactive	inactive	inactive	inactive	inactive	inactive	24.3 µM (active) and inactive	inactive	inactive	inactive	inactive	inactive	inactive	inactive	–	–	–	–
NC[C@H](O)c1ccc(O)c(O)c1	inactive	inactive	inactive	inactive	inactive	inactive	inactive	inactive	–	inactive	inactive	inactive	inactive	–	–	–	–	–
Nc1ccc2c(O)cc(S(=O)(=O)O)cc2c1	61.1 µM (active)	–	inactive	inactive	–	inactive	inactive	inactive	inactive	15.4 µM (active)	inactive	–	–	–	2.73 µM (active)	–	–	–
CCCCCCCCCCC(CO)CCCCCCCC (stereo unspecified)	inactive	inactive	inactive	inactive	inactive	inactive	inactive	inactive	inactive	inactive	inactive	inactive	inactive	inactive	–	–	–	–
IC(I)I	inactive	inactive	inactive	inactive	inactive	inactive	15.3 µM (active) and inactive	inactive	inactive	inactive	inactive	inactive	inactive	inactive	inactive	–	–	–
Nc1ccc(O)c(N)c1	–	inactive	inactive	inactive	–	inactive	inactive	–	–	inactive	inactive	–	–	–	inactive	inactive	inactive	–
CC1(C)NC(=O)N(c2ccc([N+](=O)[O-])c(C(F)(F)F)c2)C1=O	inactive	inactive	inactive	inactive	inactive	inactive	15.4 µM (active)	inactive	inactive	inactive	inactive	inactive	–	inactive	inactive	–	–	inactive
CC1(C)OC(=O)NC1=O	inactive	inactive	inactive	inactive	inactive	inactive	inactive	inactive	inactive	inactive	inactive	inactive	inactive	–	–	–	–	–
CCCCCCOCCOCCO	inactive	inactive	inactive	inactive	inactive	inactive	inactive	inactive	inactive	inactive	inactive	–	–	–	–	–	–	–
COCCOCCOCCO	inactive	inactive	inactive	inactive	inactive	inactive	inactive	inactive	inactive	inactive	inactive	–	–	–	–	–	–	–
CC(C)(Oc1ccc(Cl)cc1)C(=O)O	inactive	inactive	inactive	inactive	inactive	inactive	inactive	inactive	inactive	inactive	inactive	inactive	inactive	–	–	–	–	–
CN(C)CCCN1c2ccccc2Sc2ccc(Cl)cc21	–	61.1 µM (active)	–	inactive	30.6 µM (active) and 23.7 µM (active)	inactive	13.7 µM (active) and inactive	61.1 µM (active)	26.6 µM (active)	19.3 µM (active) and 16.8 µM (active)	27.3 µM (active) and 18.8 µM (active)	3.16 µM (active)	–	–	30.6 µM (active) and 21.1 µM (active)	–	–	–
C[N+](C)(C)CCO	inactive	inactive	inactive	inactive	inactive	inactive	inactive	inactive	inactive	inactive	inactive	inactive	inactive	inactive	–	–	–	–
O=C(O)CCCCCCCCCCCC(=O)O	inactive	inactive	30.1 µM (active) and 27.3 µM (active)	inactive	inactive	inactive	inactive	inactive	inactive	inactive	inactive	–	inactive	–	–	–	–	–
C=C[C@H]1CN2CC[C@H]1C[C@@H]2[C@@H](O)c1ccnc2ccc(OC)cc12	inactive	inactive	inactive	inactive	inactive	–	–	inactive	–	inactive	inactive	inactive	inactive	–	–	–	–	–
CC/C(=C(/CC)c1ccc(O)cc1)c1ccc(O)cc1	inactive	inactive	–	inactive	inactive	–	–	60.6 µM (active) and inactive	inactive	60.6 µM (active) and 61.1 µM (active)	60.6 µM (active) and inactive	inactive	–	–	–	–	–	–
[Na+]	–	inactive	inactive	inactive	inactive	inactive	inactive	inactive	–	inactive	inactive	–	inactive	–	–	inactive	inactive	–
[O-]/[N+](=N\O)c1ccccc1	inactive	inactive	–	inactive	inactive	inactive	inactive	inactive	inactive	inactive	inactive	–	inactive	–	inactive	inactive	inactive	–

Reference: PubChem BioAssay (Tox21)
